AmpC detergent – blocks E. coli AmpC beta-lactamase in detergent assay | P00811 | AmpC hydrolysis of nitrocefin, absorbance 480 nm, 0.01% Triton | Potency, µM (top dose mostly 114 µM), for the others: at the top dose activity change, negative = inhibition, usual class: inhibitors | 370,000 compounds, 0.041% hits | AID 485294;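 note: 0% = no-compound wells and -100% = no-enzyme wells; nearly all actives have a fitted effect of over 25% in size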
Target sequence (P00811 whole entry, looked up): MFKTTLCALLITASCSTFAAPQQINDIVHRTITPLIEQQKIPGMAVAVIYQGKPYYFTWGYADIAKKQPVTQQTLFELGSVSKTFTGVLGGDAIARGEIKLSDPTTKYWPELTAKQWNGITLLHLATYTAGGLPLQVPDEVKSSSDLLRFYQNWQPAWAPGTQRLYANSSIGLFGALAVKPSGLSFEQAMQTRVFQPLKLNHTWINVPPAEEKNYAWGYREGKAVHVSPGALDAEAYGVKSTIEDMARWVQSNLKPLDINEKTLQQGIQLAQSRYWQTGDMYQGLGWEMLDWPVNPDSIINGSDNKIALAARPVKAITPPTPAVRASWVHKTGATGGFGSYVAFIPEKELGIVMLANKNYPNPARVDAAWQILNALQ
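AmpC (5.3 nM in the dispensed reagent) in 20 mM phosphate pH 7.0 with 0.01% (detergent screen) or 0.0001% Triton X-100 was preincubated with compounds for 15 min at room temperature. Nitrocefin was then added from an 800 uM solution, and hydrolysis was followed at 480 nm.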
SARS PLP yeast – SARS-CoV PLP inhibition in yeast; 330,000 compounds, 0.19% hits; Potency, µM (titrated, usually from 32.9 µM), for inactives: top-dose activity, positive = growth rescue, actives largely listed as activators; S. cerevisiae expressing SARS-CoV PLpro, growth rescue; calls by dose curve; note: 0% is about no effect; nearly all actives have a fitted effect of over 55% in size
RE007 growth inh – less growth of the S. pombe RE007 Vpr strain; S. pombe RE007 Vpr strain, BacTiter-Glo ATP luminescence, 24 h; Potency, µM (highest dose often 92.2 µM), for inactives: top-dose activity change, negative = less growth, usual class: inhibitors; 360,000 compounds, 0.21% hits; AID 651644; active = well fitted falling curve with a large enough effect; inconclusive = small, poorly fitted or top-dose-only effect; inactive = no such curve, though single readings can be large or run the other way; note: % is set by controls: 0 for no effect and ±100 for the full control effect; nearly all actives have a fitted effect of over 50% in size
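Fission yeast RE007 carrying one integrated HIV-1 vpr copy, seeded at OD 0.01 in PMG+AL medium with 23 nL pinned compound. Grown 24 h at 30 degrees; viability read by BacTiter-Glo luminescence after 5 min.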
Tb PYK inh – T. brucei pyruvate kinase inhibition; TbPYK enzyme, Kinase-Glo Plus ATP luminescence, 45 min; Potency, µM (titrated, usually from 76.8 µM), without a hit: at the highest dose activity, negative = inhibition, actives largely listed as inhibitors; 410,000 compounds, 0.12% hits; note: % is set by controls: 0 for no effect and ±100 for the full control effect; nearly all actives have a fitted effect of over 50% in size
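Activity of T. brucei pyruvate kinase was followed by Kinase-Glo Plus luminescence after the enzyme reacted 45 min at room temperature with 130 uM ADP (final) and substrate. Test compounds were added before ADP at multiple concentrations.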
Sm TGR inh – inhibitors of Schistosoma mansoni thioredoxin glutathione reductase; 360,000 compounds, 3% hits; purified TGR, DTNB reduction, TNB absorbance 405 nm; AID 485364; Potency, µM (titrated, usually from 114 µM), inactives show at the highest dose activity change, negative = inhibition, most hits filed as inhibitors; note: % is set by controls: 0 for no effect and ±100 for the full control effect; nearly all actives have a fitted effect of over 60% in size
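First, TGR (20 nM dispensed) and NADPH were mixed with compound. Second, a 15 min room-temperature incubation followed. Third, further NADPH and then DTNB were added to start the reaction. Finally, TNB absorbance was monitored kinetically.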
AmpC inh no detg – inhibitors of E. coli AmpC beta-lactamase without detergent; P00811; AmpC nitrocefin hydrolysis, absorbance 480 nm, 0.0001% Triton; Potency, µM (series often up to 57.1 µM), for the others: top-dose activity change, negative = inhibition, most hits filed as inhibitors; 330,000 compounds, 0.52% hits;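 note: plate controls were no compound for no effect and no enzyme for full effect; nearly all actives have a fitted effect of over 20% in size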
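20 mM phosphate pH 7.0 + 0.01% (detergent screen) or 0.0001% Triton X-100; 5.3 nM AmpC reagent; cpd preinc 15 min RT; nitrocefin (800 uM stock) to start; A480 q20 s × 4 min; Activity was normalised to no-enzyme and no-compound control wells.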
Active calls of the source: *; ? = inconclusive; . = not tested or not shown; [ ] = remark or other dose. The list is not random: actives were taken first. Their share in the collection is about 3.3%. Unless noted, calls come from the whole dose curve; as a rule, active = well fitted curve in the direction sought with a large enough effect; inconclusive = small, poorly fitted or top-dose-only effect, or another doubt; inactive = no such curve, though single readings can be large; an effect the other way counts as inactive or inconclusive. Potency is the fitted concentration of half-maximal effect.

SMILES	AmpC detergent	SARS PLP yeast	RE007 growth inh	Tb PYK inh	Sm TGR inh	AmpC inh no detg
O=C(/C=C/c1ccccc1)c1ccccc1	-3%	-3%	-26%[18.4 µM]	3%	?	-30%
COc1ccc(OC)c(Nc2ncnc3c2nc2n3CCCC2)c1	16%	.	.	1%	3%	.
C#C[C@@]1(O)CC[C@@H]2[C@H]3CCC4=C/C(=N\O)CC[C@H]4[C@@H]3CC[C@]21CC	.	.	.	5%	.	.
CCCC(=O)NCC(c1cccs1)S(=O)(=O)c1ccc(C)cc1 (stereo not drawn)	-10%	-9%	8%	4%	-17%	-5%
Cc1nc(SCC(=O)NC(=O)NCc2ccccc2)nc(C)c1C	-1%	1%	3%	3%	11%	14%
Fc1ccccc1C(NCCc1ccc(Cl)cc1)c1nnc(-c2ccccc2)o1 (stereo not drawn)	4%	.	.	0%	2%	.
CC(=O)N1CCOc2cc(S(=O)(=O)NCc3ccc(C)cc3)c(C)cc21	5%	.	.	4%	6%	.
Cn1c(C(=O)NCCCN2CCCCCC2)cc2c(=O)n(C)c3ccccc3c21	?	-3%	2%	-2%	?	11µM*
O=C(CCl)N(c1ccccc1)C1CCCCC1	-4%	1%	13%	-4%	3.2µM*	-4%
Cc1ccc(S(=O)(=O)Nc2nc3ccccc3s2)cc1	?	-1%	0%	2%	2%	-18%
CCc1ccc(N2CCn3c2nc2c3c(=O)n(C/C=C/c3ccccc3)c(=O)n2C)cc1	-1%	.	.	-1%	7%	.
O=C(/C=C/c1ccco1)Nc1ccc(S(=O)(=O)N2CCOCC2)cc1	2%	0%	9%	-9%	?	-38%
CNC(=S)N(Cc1ccc(OC)cc1)C1CC(=O)N(c2ccc(Cl)cc2)C1=O (stereo not drawn)	?	-3%	.	-12%	0%	10%
N#C/C(=C\c1c(Cl)cccc1Cl)c1nc2ccccc2[nH]1	-4%	-7%	-19%	-3%	-5%	11µM*
CC(c1ccccc1)N1C(=O)CC(Sc2ncccc2C(=O)O)C1=O (stereo not drawn)	?	-4%	3%	6%	35µM*	-4%
Oc1ccc(COc2cccc3ccccc23)c2cccnc12	-15%	-2%	.	.	8.9µM*	-55%
CC(=O)N(CCC(Cc1ccccc1)c1ccco1)Cc1ccco1 (stereo not drawn)	-2%	3%	14%	-7%	22µM*	43%
O=C1C2C3C=CC(CNS(=O)(=O)c4ccccc4[N+](=O)[O-])(O3)C2C(=O)N1c1ccccc1 (stereo not drawn)	-5%	-5%	5µM*	-20%	3.2µM*	-36%
c1ccc(CN2CCCC3(CCNCC3)C2)cc1	.	.	.	4%	.	.
O=C1C(Cl)=C(N2CCCC2)C(=O)N1c1ccc(F)cc1	?	4%	-7%	-11%	50µM*	-20%
O=C(c1ccco1)N1CCN(C(=O)c2cc(-c3ccncc3)nc3ccc(Br)cc23)CC1	.	.	-25%	-5%	.	.
COc1cc2c(cc1OC)C1O[C@](CCCCN3C(=O)c4ccccc4C3=O)(C2)OC2=C1C(=O)c1ccccc1C2=O	?	1%[6.58 µM]	.	.	4µM*	-21%[11.4 µM]
COC(=O)C1=C(C)N(CCC2=CCCCC2)C(=O)C1	1%	-1%	-11%	-8%	32µM*	-4%
C=CCc1ccc(O)c(-c2cc(CC=C)ccc2O)c1	-1%	-4%	?	-4%	56µM*	-39%
Nc1cccc(Nc2ccccc2)c1	3%	1%	-4%	2%	40µM*	-23%
SMILES	AmpC detergent	SARS PLP yeast	RE007 growth inh	Tb PYK inh	Sm TGR inh	AmpC inh no detg
CC(NC(=O)/C=C/c1ccco1)c1nc2ccccc2n1Cc1c(Cl)cccc1Cl (stereo not drawn)	-14%	-1%	-3%	-19%	25µM*	-39%
CC1Sc2ccc(S(=O)(=O)CCC(=O)N(C)Cc3ccco3)cc2NC1=O (stereo not drawn)	3%	3%	-3%	-9%	?	-5%
COc1ccc(N2C(=O)[C@@H]3[C@H](C2=O)[C@H](C(C)=O)N2c4ccccc4C=C[C@@H]32)cc1	2%	0%	-13%	-6%	?	33%
O=C(Nc1ccc(Cl)cc1Cl)c1cccc(N2C(=O)C=CC2=O)c1	?	-19%	1.3µM*	?	-16%	-32%
COc1ccc(CCN2C(=O)CC(NC34CC5CC(CC(C5)C3)C4)C2=O)cc1OC (stereo not drawn)	-5%	-4%	-5%	0%	40µM*	101%
O=C(CN1C(=O)CCc2cc(S(=O)(=O)N3CCOCC3)ccc21)NCc1ccccc1	3%	.	.	3%	-2%	.
O=C(CN1C(=O)CCc2cc(S(=O)(=O)N3CCCCC3)ccc21)NCc1ccc(Cl)cc1	-1%	.	.	-4%	1%	.
COc1ccc(Cn2c(CO)cnc2SCC(=O)NCc2ccco2)cc1	13%	.	.	0%	0%	.
COc1cc(CNCc2ccco2)cc(OC)c1O	-5%	-5%	-26%	0%	16µM*	-13%
CCC(c1nnnn1Cc1ccco1)N(Cc1cc2cc(C)cc(C)c2[nH]c1=O)CC1CCCO1 (stereo not drawn)	-11%	3%	-17%	?	22µM*	81%
CC12CC3(C)CC(C)(C1)CC(C(=O)NC1=NCCS1)(C2)C3	.	.	25µM*	1%	.	.
CC(C)(C)c1ccc(C(=O)Nc2ccc(NC(=O)c3ccc(Cl)c(Cl)c3)cc2)cc1	-5%	.	.	0%	2%	.
O=C(CC1N=C2c3ccccc3N=C(SCc3ccccc3Cl)N2C1=O)NCc1cccs1 (stereo not drawn)	2%	.	.	-2%	9%	.
Cc1ccc(NC(=O)C2C(c3ccccc3)C2(Cl)Cl)c(C)c1 (stereo not drawn)	-1%	-27%	8%	?	-9%	28µM*
Cc1ccc(-n2cc(C(=O)Oc3cccc(C)c3)c3ccccc3c2=O)cc1	6%	.	.	11%	7%	.
C[C@H]1[C@@H]2Cc3ccc(O)cc3[C@]1(C)CCN2CCc1ccccc1	.	.	.	-5%[157 µM]	.	.
